Our source for the z-score and composite z-score values is PubChem BioAssay.

Activity calls are given as the source filed them.

Assay [1] is described as follows: optical density shifts of acrAB sulA E. coli – strain DRC41, OD650, 48 h, E. coli filamentation inducer project, primary screen (AID 1152).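 Further: E. coli MC1000 strain DRC41 lacking acrAB efflux pump and sulA.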 Conditions: higher = more signal, called active from +8 up or from −8 down.
Assay [2] is described as follows: probe aLefty1 binding on compound microarray – biochemical, small-molecule microarray, 635/667 nm fluorescence, primary screen (AID 1153).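 Further: score merges spot fluorescence with signal-to-noise ratio from the scanned slide images.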 The following applies: higher = more signal.
Assay [3] is described as follows: plasmodial surface anion channel blockers, osmotic lysis – cell-based, P. falciparum Indochina, OD700, 1 h, primary screen (AID 1154). Conditions: P. falciparum Indochina infected RBC osmotic lysis, higher = more signal, called active from +8 up or from −8 down.
The nature of assay [4]: plasmodial surface anion channel blockers, osmotic lysis – cell-based, P. falciparum Indochina, OD700, 2 h, primary screen (AID 1155).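 Further: lysis reports solute entry through the parasite surface anion channel PSAC.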 The following applies: P. falciparum Indochina infected erythrocytes, higher = more signal, called active from +8 up or from −8 down.
A short description of assay [5]: changes in parasitized red cell lysis, either direction – P. falciparum Indochina, OD700, 3 h, PSAC antagonist project, primary screen (AID 1156). The following applies: P. falciparum-infected erythrocytes, osmotic lysis, higher = more signal, called active from +8 up or from −8 down.
Assay [6] can be described thus: plasmodial surface anion channel blockers, osmotic lysis – cell-based, P. falciparum Indochina, OD700, 18 h, primary screen (AID 1157). Conditions: P. falciparum Indochina infected erythrocytes, osmotic lysis OD700, 18 h; higher = more signal, called active from +8 up or from −8 down.
Assay [7] in a line: S6 kinase pathway phospho-S6 level changes – cell-based, A549, cytoblot, luminescence, serum-stimulated, primary screen (AID 1158).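 Further: serum-stimulated A549 lung adenocarcinoma cells; signal is phosphorylated S6 detected by cytoblot immunostaining with HRP secondary.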 Conditions: 5 h, higher = more signal.
The target of assay [8] is NADPH oxidase 2 (Homo sapiens) (UniProt P04839). In words: compounds shifting NOX2 Amplex Red fluorescence – cell-based, HEK293-NOX2, PMA-stimulated, NOX inhibitor project, primary screen (AID 1159). Further: test concentration not given here. The following applies: 45 min, higher = more signal, called active from +8 up or from −8 down.
Chain of NADPH oxidase 2 (Homo sapiens) (P04839 whole entry, looked up): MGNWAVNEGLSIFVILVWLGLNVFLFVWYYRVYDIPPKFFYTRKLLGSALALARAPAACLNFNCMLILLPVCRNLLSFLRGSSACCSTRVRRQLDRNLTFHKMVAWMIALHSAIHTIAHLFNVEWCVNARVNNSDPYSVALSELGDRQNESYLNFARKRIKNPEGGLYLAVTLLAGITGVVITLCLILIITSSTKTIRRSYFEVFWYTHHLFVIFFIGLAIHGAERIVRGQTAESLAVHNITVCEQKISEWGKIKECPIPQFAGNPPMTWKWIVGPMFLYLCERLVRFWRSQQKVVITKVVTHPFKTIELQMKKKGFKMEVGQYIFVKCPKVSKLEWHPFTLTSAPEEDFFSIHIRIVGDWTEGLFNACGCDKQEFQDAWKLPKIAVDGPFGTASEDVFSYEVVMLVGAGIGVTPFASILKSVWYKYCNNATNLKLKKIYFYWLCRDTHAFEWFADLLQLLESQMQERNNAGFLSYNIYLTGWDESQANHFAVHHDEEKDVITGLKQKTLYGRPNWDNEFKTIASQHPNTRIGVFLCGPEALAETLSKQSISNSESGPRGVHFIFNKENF
Assay [9] addresses NADPH oxidase 4 (Homo sapiens) (UniProt Q9NPH5). In words: compounds shifting NOX4 Amplex Red fluorescence – cell-based, HEK293-NOX4, tetracycline-induced, NOX inhibitor project, primary screen (AID 1160). Conditions: HEK293-NOX4, Amplex Red H2O2 fluorescence, 45 min; higher = more signal, called active from +8 up or from −8 down.
Assay [10] has as its target NADPH oxidase 5 (Homo sapiens) (UniProt Q96PH1). In words: compounds shifting NOX5 Amplex Red fluorescence – cell-based, HEK293-NOX5, NOX inhibitor project, primary screen (AID 1161). Conditions: HEK293-NOX5, ionomycin, 45 min, higher = more signal.
Assay [11] can be described thus: compound effects on lung adenocarcinoma cell viability – A549, calcein-AM fluorescence, 48 h, basal, profiling panel (AID 1162). Further: test concentration not given here. The following applies: higher = more signal.
Assay [12] can be described thus: compound effects on differentiated 3T3-L1 adipocyte viability – cell-based, 3T3-L1 adipocytes, calcein-AM fluorescence, 48 h, basal, profiling panel (AID 1163). Further: test concentration not given here. Conditions: 3T3-L1 adipocytes viability, higher = more signal.
Assay [13] in a line: compound effects on hepatocellular carcinoma cell viability – HepG2, calcein-AM fluorescence, 48 h, basal, profiling panel (AID 1164). Further: test concentration not given here. Conditions: higher = more signal.
A short description of assay [14]: compound effects on multiple myeloma cell viability – MM1S, calcein-AM fluorescence, 48 h, basal, profiling panel (AID 1165). Further: test concentration not given here. Conditions: higher = more signal.
Assay [15] is described as follows: calcein-AM signal in unstimulated myeloma cells – cell-based, calcein-AM fluorescence, 48 h, PK04 Diversity Set, profiling panel (AID 1166).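 Further: cells grown under basal conditions without added stimulus; test concentration not given here.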 Conditions: RPMI8226 myeloma viability, higher = more signal.
The nature of assay [16]: JC-1 mitochondrial signal, unstimulated HepG2 cells – cell-based, JC-1 fluorescence, 24 h, 100 nL compound, profiling panel (AID 1167). Further: test concentration not given here. The following applies: HepG2 mitochondrial potential, higher = more signal.
A short description of assay [17]: JC-1 mitochondrial signal, unstimulated adipocytes – cell-based, JC-1 fluorescence, 3T3-L1 adipocytes, 24 h, 100 nL compound, profiling panel (AID 1168). Further: test concentration not given here. The following applies: JC-1 mitochondrial fluorescence, higher = more signal, called active from +8 up or from −8 down.
Assay [18] in a line: JC-1 mitochondrial signal, unstimulated myeloma cells – cell-based, JC-1 fluorescence, RPMI8226, 24 h, 100 nL compound, profiling panel (AID 1169). Further: test concentration not given here. The following applies: JC-1 mitochondrial potential fluorescence, higher = more signal.
The nature of assay [19]: JC-1 mitochondrial signal, unstimulated MM1S myeloma – cell-based, JC-1 fluorescence, 24 h, 100 nL compound, profiling panel (AID 1170). Further: test concentration not given here. Conditions: MM1S mitochondrial potential, higher = more signal.
Assay [20] is described as follows: resazurin metabolic signal in A549 cells – cell-based, resazurin fluorescence, 24 h, PK04 Diversity Set, profiling panel (AID 1171). Further: test concentration not given here. The following applies: A549 viability, higher = more signal, called active from +8 up or from −8 down. In general terms: Resazurin is reduced to fluorescent resorufin, in cell work by metabolically active cells.

Chain of NADPH oxidase 5 (Homo sapiens) (Q96PH1 whole entry, looked up): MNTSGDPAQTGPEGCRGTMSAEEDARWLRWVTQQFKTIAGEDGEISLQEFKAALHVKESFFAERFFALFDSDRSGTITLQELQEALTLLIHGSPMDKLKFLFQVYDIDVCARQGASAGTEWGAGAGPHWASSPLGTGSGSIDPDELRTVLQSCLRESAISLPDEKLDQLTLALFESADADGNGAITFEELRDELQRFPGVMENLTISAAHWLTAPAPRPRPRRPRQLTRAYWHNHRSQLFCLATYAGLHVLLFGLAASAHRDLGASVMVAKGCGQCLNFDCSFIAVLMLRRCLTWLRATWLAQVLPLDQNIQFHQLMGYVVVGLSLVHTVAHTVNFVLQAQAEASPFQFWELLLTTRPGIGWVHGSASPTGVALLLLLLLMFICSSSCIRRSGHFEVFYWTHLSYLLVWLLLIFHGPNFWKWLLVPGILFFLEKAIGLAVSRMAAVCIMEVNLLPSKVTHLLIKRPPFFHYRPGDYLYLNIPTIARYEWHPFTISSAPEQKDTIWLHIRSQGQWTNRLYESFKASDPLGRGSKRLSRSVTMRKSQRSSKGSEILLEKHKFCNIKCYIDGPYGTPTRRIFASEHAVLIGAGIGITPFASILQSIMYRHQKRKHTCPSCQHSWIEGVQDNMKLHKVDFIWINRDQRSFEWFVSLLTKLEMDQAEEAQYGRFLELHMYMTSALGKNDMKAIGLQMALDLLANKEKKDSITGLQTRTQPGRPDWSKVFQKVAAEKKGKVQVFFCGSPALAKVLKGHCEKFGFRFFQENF
Chain of NADPH oxidase 4 (Homo sapiens) (Q9NPH5 whole entry, looked up): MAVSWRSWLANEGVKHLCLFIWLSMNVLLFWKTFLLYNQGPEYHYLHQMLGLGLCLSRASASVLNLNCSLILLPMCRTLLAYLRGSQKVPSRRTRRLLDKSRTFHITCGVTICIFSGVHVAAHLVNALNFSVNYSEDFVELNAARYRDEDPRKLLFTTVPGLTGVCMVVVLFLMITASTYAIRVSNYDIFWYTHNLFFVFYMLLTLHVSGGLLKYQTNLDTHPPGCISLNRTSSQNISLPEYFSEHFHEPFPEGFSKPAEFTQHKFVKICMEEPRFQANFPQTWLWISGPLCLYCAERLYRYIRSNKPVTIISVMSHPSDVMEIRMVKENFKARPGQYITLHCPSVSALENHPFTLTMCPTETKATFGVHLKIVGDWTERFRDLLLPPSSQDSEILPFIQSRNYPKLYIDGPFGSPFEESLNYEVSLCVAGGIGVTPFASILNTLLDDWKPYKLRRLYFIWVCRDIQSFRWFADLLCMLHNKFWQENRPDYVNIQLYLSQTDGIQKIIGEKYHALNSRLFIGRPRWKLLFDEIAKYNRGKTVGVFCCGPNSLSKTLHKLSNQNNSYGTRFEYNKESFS

With `COc1cc2c(cc1OC)CN(C(=O)[C@H]1[C@@H]3C(=O)O[C@@H](c4ccccc4)[C@@H](c4ccccc4)N3[C@@H](c3ccc(O)cc3)[C@]13C(=O)Nc1ccc(C#CC4(O)CCCCCC4)cc13)CC2`, the z-score is -0.287 (inactive) in assay [1]; 0.621 (inactive) in assay [3]; 1.23 (inactive) in [4]; 0.89 (inactive) in assay [5]; 0.737 (inactive) in [6]; 0.48 in assay [7]. Also, the z-score in assay [8] was 1.79 (inactive); in [9], -0.239 (inactive); in [10], 1.02; in assay [11], 0.273; in assay [12], -0.0218; in [13], -0.155. Besides, the z-score in assay [14] was -0.369; in assay [15], -0.66; in [16], -1.37; in assay [17] it was -0.263 (inactive); in [18], -0.34; in [19] it was 0.432. Further, in assay [20], the z-score is 1.24 (inactive). In assay [2], this compound returned a composite z-score of 1.76.

As for `COc1cc(CO)cc(I)c1O[C@H]1C=C(C(=O)NCCO)C[C@@H](N(CC2CCCCC2)C(=O)c2cc3ccccc3oc2=O)[C@@H]1O`, the z-score in assay [1] is 2.01 (inactive); in [3], 2.5 (inactive); in assay [4], 0.718 (inactive); in assay [5], 1.18 (inactive); in [6], 0.207 (inactive); in assay [7], -0.0608. In addition, the z-score is -0.289 (inactive) in assay [8]; 1.3 (inactive) in assay [9]; 0.647 in [10]; 0.846 in assay [11]; -0.5 in [12]; 0.206 in assay [13]. Moreover, the z-score in assay [14] is 1.01; in assay [15], -1.1; in assay [16], 0.919; in assay [17] it was -0.294 (inactive); in assay [18], -0.806; in assay [19], -0.467. Also, the z-score in assay [20] was -0.206 (inactive). For the same compound, the composite z-score in [2] is -0.0969.

Take `C=C(COC)/C(=C/C[C@H](OC(C)=O)c1ccc(OCCO)cc1)c1cnc2ccccc2c1`: the z-score is 1.25 (inactive) in assay [1]; 13.5 (active) in assay [3]; -0.0743 (inactive) in [4]; 1.05 (inactive) in [5]; -0.947 (inactive) in assay [6]; -0.117 in [7]. The z-score was 1.32 (inactive) in assay [8]; 0.767 (inactive) in assay [9]; -0.593 in [10]; 0.373 in assay [11]; 1.18 in assay [12]; -0.141 in assay [13]. Also, the z-score in [14] is -1.53; in assay [15], 1.07; in assay [16] it was 2.07; in assay [17], 1.2 (inactive); in assay [18], 0.23; in [19], 0.278. The z-score in assay [20] is 0.715 (inactive). The compound further yielded a composite z-score in assay [2] of 0.199.

As to `CC1CC/C=C\[C@H]2OC34C=CCN(Cn5nnc6ccccc65)C(=O)[C@H]3N(C(C)CO)C(=O)[C@@H]4C2C(=O)O1` (stereo not given in full), the z-score was 0.0838 (inactive) in assay [1]; 2.25 (inactive) in [3]; 0.974 (inactive) in assay [4]; 1.03 (inactive) in [5]; 0.477 (inactive) in assay [6]; 0.0801 in assay [7]. The z-score was 0.963 (inactive) in assay [8]; 0.173 (inactive) in [9]; 1.79 in [10]; 0.151 in assay [11]; -0.14 in assay [12]; 0.203 in [13]. The z-score in [14] was 0.835; in [15], 0.182; in assay [16], 0.236; in assay [17], -0.087 (inactive); in assay [18], 0.128; in [19] it was -0.731. In addition, in [20], the z-score was 0.0113 (inactive). In assay [2], the composite z-score is -0.204.

As for `C=C(COC)C(=O)CC[C@H](OC(=O)c1ccccc1-c1ccccc1C(=O)O)c1cccc(OCCO)c1`, the z-score in assay [1] is 0.0418 (inactive); in assay [3] it was 3.26 (inactive); in [4] it was 1.91 (inactive); in assay [5] it was 0.281 (inactive); in assay [6], 1.36 (inactive); in assay [7], 0.29. For the same compound, the z-score in assay [8] is 0.635 (inactive); in assay [9], 0.112 (inactive); in [10], -2.96; in assay [11], -0.339; in [12], -0.765; in assay [13], -2.08. Besides, the z-score in assay [14] is -1.12; in assay [15], -0.28; in assay [16] it was -2.01; in [17], 0.414 (inactive); in assay [18], 0.231; in assay [19], -0.0895. Further, the z-score in assay [20] was -1.46 (inactive). The compound also showed a composite z-score in [2] of 0.333.
